Where a name gives a salt, the structure may show the parent alone.
These compounds were tested on Saccharomyces cerevisiae BY4741 SeMeCo community (assay: z-score of subpopulation abundance vs DMSO median, subpopulation auxotrophic for U; higher = larger share of this subpopulation than in DMSO controls). Conditions: 10 µM; 24 h; SM minimal medium; subpopulation (auxotrophy): U.
Method: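 Fluorescent four-plasmid SeMeCo (self-establishing metabolically cooperating S. cerevisiae BY4741 community; plasmids pH-mRuby2, pL-mWasabi, pU-eCFP, pM-TagRFP657) was grown 24 h in minimal SM medium with each Selleck FDA-approved drug at 10 µM in 384-well plates. Cells were fixed and imaged by high-content confocal microscopy. For each auxotrophic subpopulation (and the prototroph), a z-score gives the deviation from the DMSO vehicle-control population median.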

SMILES | z-score of subpopulation abundance
CC1=C(C(=O)O)N2C(=O)[C@@H](NC(=O)[C@H](N)C3=CCC=CC3)[C@H]2SC1 [Cephradine monohydrate] | 1.31
Cc1cnc(NC(=O)C2=C(O)c3ccccc3S(=O)(=O)N2C)s1 [Meloxicam] | -0.19
CC(=O)OCC1=C(C(=O)O)N2C(=O)C(NC(=O)CSC(=NC(C)C)NC(C)C)C2SC1 (stereo not given) [Cefathiamidine] | 0.86
Oc1cccc(O)c1 [Resorcinol] | 0.1
CN1C2CCCC1CC(NC(=O)c1nn(C)c3ccccc13)C2 (stereo not given) [Granisetron HCl] | -1.1
Clc1ccc2c(N3CCN(CCCN4CCN(c5ccnc6cc(Cl)ccc56)CC4)CC3)ccnc2c1 [Piperaquine phosphate] | 0.1
CCC(C)(C)c1ccc(CC(C)CN2C[C@@H](C)O[C@@H](C)C2)cc1 (stereo not given in full) [Amorolfine HCl] | 1.83
COCC(=O)Nc1cc(Sc2ccccc2)ccc1N=C(NC(=O)OC)NC(=O)OC [Febantel] | -1.73
Cc1nc(Nc2ccc(F)cc2)nc(N2CCc3ccccc3C2C)c1C (stereo not given) [Revaprazan Hydrochloride] | 0.73
Cc1cccc(Nc2ccccc2C(=O)O)c1C [Mefenamic Acid] | -0.58
CN(CCOc1ccc(NS(C)(=O)=O)cc1)CCc1ccc(NS(C)(=O)=O)cc1 [Dofetilide] | 0.48
COc1ccc2c3c1O[C@H]1C[C@@H](O)C=C[C@@]31CCN(C)C2 [Galanthamine HBr] | 0.01
CCOC(=O)C1=C(C)NC(C)=C(C(=O)OCC)C1c1ccccc1/C=C/C(=O)OC(C)(C)C [Lacidipine] | -3.36
CC1=C(C(=O)O)N2C(=O)[C@@H](NC(=O)[C@H](N)C3=CCC=CC3)[C@H]2SC1 [Cefradine] | 0.07
CCOC(=O)C1=C(C)NC(C)=C(C(=O)OC)C1c1cccc(Cl)c1Cl (stereo not given) [Felodipine] | -6.72
O=C(NCCN1CCOCC1)c1ccc(Cl)cc1 | -0.52
Oc1c(Br)cc(Br)c2cccnc12 [Broxyquinoline] | -3.11
O=C1CCc2cc(OCCCCc3nnnn3C3CCCCC3)ccc2N1 [Cilostazol] | -0.86
O=C(Cn1cnnn1)N[C@@H]1C(=O)N2C(C(=O)O)=C(CSc3nncs3)CS[C@H]12 [Ceftezole] | 0.9
CC1(C)S[C@@H]2[C@H](NC(=O)[C@H](NC(=O)N3CCNC3=O)c3ccccc3)C(=O)N2[C@H]1C(=O)O [Azlocillin sodium salt] | -1.51

SMILES | z-score of subpopulation abundance
CN[C@@H]1[C@H](O[C@H]2[C@H](O[C@H]3[C@H](O)[C@@H](O)[C@H](N=C(N)N)[C@@H](O)[C@@H]3N=C(N)N)O[C@@H](C)[C@]2(O)C=O)O[C@@H](CO)[C@H](O)[C@H]1O [Streptomycin sulfate] | 1.16
Cc1cccc(C)c1NC(=O)C1CCCCN1C (stereo not given) [Mepivacaine HCl] | 1.52
CCCc1nn(C)c2c(=O)[nH]c(-c3cc(S(=O)(=O)N4CCN(C)CC4)ccc3OCC)nc12 [Sildenafil Mesylate] | 1.64
Nc1nc(/C(=C/CC(=O)O)C(=O)N[C@@H]2C(=O)N3C(C(=O)O)=CCS[C@H]23)cs1 [Ceftibuten dihydrate] | -0.28
C[C@@H](CN1CC(=O)NC(=O)C1)N1CC(=O)NC(=O)C1 [Dexrazoxane HCl (ICRF-187, ADR-529)] | 0.64
CCCc1nn(C)c2c(=O)[nH]c(-c3cc(S(=O)(=O)N4CCN(C)CC4)ccc3OCC)nc12 [Sildenafil Citrate] | 0.43
Cc1cccc(C#Cc2ccccc2)n1 | 0.22
C[C@@H](O)[C@H]1C(=O)N2C(C(=O)O)=C(S[C@@H]3CN[C@H](C(=O)N(C)C)C3)[C@H](C)[C@H]12 [Meropenem Trihydrate] | -0.82
N[C@@H](CCC(=O)O)C(=O)O [(S)-Glutamic acid] | 0.05
C#C[C@]1(O)CC[C@H]2[C@@H]3CCC4=CCCC[C@@H]4[C@H]3C(=C)C[C@@]21CC [Desogestrel] | -0.38
COc1ccc(C2CNC(=O)C2)cc1OC1CCCC1 (stereo not drawn) [S- (+)-Rolipram] | -0.01
NC(=O)c1cnccn1 [Pyrazinamide] | 1.27
COc1cc2c(cc1OC)[C@@H]1Cc3ccc(OC)c(OC)c3CN1CC2 [Rotundine] | 0.7
C[C@@H]1C/C=C/C=C/C=C/C=C/[C@H](O[C@@H]2O[C@H](C)[C@@H](O)[C@H](N)[C@@H]2O)C[C@@H]2O[C@](O)(C[C@@H](O)C[C@H]3O[C@@H]3/C=C/C(=O)O1)C[C@H](O)[C@H]2C(=O)O [Natamycin] | 4.12
COc1c(N2CCNC(C)C2)c(F)cc2c(=O)c(C(=O)O)cn(C3CC3)c12 (stereo not given) [Gatifloxacin] | 0.81
CC(C)(C)C(=O)OCOC(=O)[C@@H]1N2C(=O)[C@@H](/N=C/N3CCCCCC3)[C@H]2SC1(C)C [Pivmecillinam hydrochloride] | 0.34
CO/N=C(\C(=O)N[C@@H]1C(=O)N2C(C(=O)OCOC(=O)C(C)(C)C)=C(/C=C\c3scnc3C)CS[C@H]12)c1csc(N)n1 [Cefditoren Pivoxil] | -0.88
CCn1cc(C(=O)O)c(=O)c2cc(F)c(N3CCNCC3)nc21 [Enoxacin Sesquihydrate] | 1.2
Cc1c(Cl)cccc1Nc1ccccc1C(=O)O [Tolfenamic Acid] | 0.15
Cc1c(-c2ccccc2)oc2c(C(=O)OCCN3CCCCC3)cccc2c1=O [Flavoxate HCl] | 0.96

From the supplement of paper PMC8975748
